# Compound activity from PubChem BioAssay.
# CRE Fsk mod – CRE-bla signaling modulation under forskolin stimulation. AID 662. CHO CRE-bla reporter (cAMP response element driving beta-lactamase), forskolin EC10, beta-lactamase ratio. Potency, µM (titrated, usually from 38.2 µM), actives largely listed as activators. 71,000 compounds, 2.5% hits; active = well fitted activation curve with a large enough effect in the signal ratio, with a control signal flat, not every such curve was filed as active; inconclusive = small, poorly fitted or top-dose-only effect, or effect the other way, or a change in a side signal; the % refers to the signal ratio
#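 CRE-bla CHO reporter cells treated with compound titration plus EC10 NKH 477 (water-soluble forskolin), incubated 3 h at 37 °C; CCF4 loading 2 h at room temperature, 460/530 nm emission ratio read, AC50 values derived for positive or negative modulators.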
# AID923 – qHTS Assay for Allosteric/Competitive Inhibitors of Caspase-1: Spectroscopic Profiling in AFC Spectral Region. compound fluorescence, AFC spectral region (405/520 nm). AID 923, 2007. Potency, µM (top dose mostly 57.5 µM), hits mostly activators. 75,000 compounds, 1.1% hits
#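 Baseline compound fluorescence (AFC region, 405 nm ex/520 nm em) taken from the intercept of kinetic reads with 50 nM caspase-1 and 5 uM Ac-WEHD-AFC; normalized to an on-plate AFC standard curve; compounds titrated up to 57 uM.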
# A350 fluor – A350 region autofluorescence; Compound autofluorescence, 340/450 nm, Alexa 350 dye-equivalents; hits give high values; max dye-equivalent concentration, M; 59,000 compounds, 11% hits; AID 590; in the data active = max dye-equivalent concentration above about 10 nM; inconclusive = mostly about 1.1 nM to 9.6 nM
# 4MU fluor – compound fluoresces in the 4-MU spectral region | max dye-equivalent concentration, M | 59,000 compounds, 11% hits | AID 589 | compound autofluorescence, 340/450 nm, 4-MU equivalents; hits give high values; in the data active = max dye-equivalent concentration above about 10 nM; inconclusive = mostly about 1.1 nM to 9.6 nM
#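 Compounds in 100 mM Tris, pH 8.0, sat 15 min at room temperature before fluorescence was read at 340 nm excitation/450 nm emission; a per-plate six-point 4-MU standard curve converted signals to dye-equivalent concentration at each compound concentration.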
# HSD17B inh – inhibitors of human HSD17B10 dehydrogenase; Potency, µM (series often up to 57.1 µM), most hits filed as inhibitors; recombinant HSD17B10, NADH fluorescence kinetic; 75,000 compounds, 7.6% hits;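 note: the protocol describes HADH2 (HSD17B10) and not the HSD17B4 of the title; nearly all actives have a fitted effect of over 70% in size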
#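 His-tagged E. coli-expressed HADH2 at 20 nM in 100 mM Tris-HCl pH 9.0 with 0.01 % Tween-20, preincubated 15 min with compound at room temperature. Reaction with 1 mM NAD+ and 90 uM beta-hydroxybutyryl coenzyme A; NADH fluorescence (360/450 nm) read kinetically over 4 min, last minus first point.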
# HADH2 inhib – HADH2 (human) dehydrogenase inhibition. Q99714. 73,000 compounds, 3.4% hits. Potency, µM (series often up to 57.1 µM), actives largely listed as inhibitors. AID 886. recombinant HADH2, NADH fluorescence, beta-hydroxybutyryl-CoA; note: nearly all actives have a fitted effect of over 60% in size
# Target sequence (Q99714 whole entry, looked up, one chain of several): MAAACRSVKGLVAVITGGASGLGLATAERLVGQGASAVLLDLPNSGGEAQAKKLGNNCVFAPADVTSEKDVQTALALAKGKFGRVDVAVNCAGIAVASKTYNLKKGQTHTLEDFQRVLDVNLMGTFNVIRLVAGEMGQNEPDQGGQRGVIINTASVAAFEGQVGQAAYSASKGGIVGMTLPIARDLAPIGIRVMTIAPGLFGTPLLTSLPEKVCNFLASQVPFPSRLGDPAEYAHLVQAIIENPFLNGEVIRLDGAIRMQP
#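 NADH fluorescence (ex 360/em 450 nm) read every 30 s for 4 min; activity taken as last-minus-first time point difference. Enzyme 20 nM, NAD+ 1 mM, beta-hydroxybutyryl-CoA 90 uM, pH 9.0 Tris buffer.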
# Numbers stand for hits; i = inactive; ? = inconclusive; nt = no result shown; [ ] = dose if it differs, or a comment. An excerpt weighted towards active compounds, which were near 14% of everything screened. Unless noted, calls come from the whole dose curve; as a rule, active = well fitted curve in the direction sought with a large enough effect; inconclusive = small, poorly fitted or top-dose-only effect, or another doubt; inactive = no such curve, though single readings can be large; an effect the other way counts as inactive or inconclusive.
SMILES,CRE Fsk mod,AID923,A350 fluor,4MU fluor,HSD17B inh,HADH2 inhib
Cc1ccc(C(=O)Nc2ccc(S(=O)(=O)O)c3cc(S(=O)(=O)O)cc(S(=O)(=O)O)c23)cc1NC(=O)c1cccc(NC(=O)Nc2cccc(C(=O)Nc3cc(C(=O)Nc4ccc(S(=O)(=O)O)c5cc(S(=O)(=O)O)cc(S(=O)(=O)O)c45)ccc3C)c2)c1,i,i,i,i,2µM,?
O=C(Nc1ccc2nn(-c3ccccc3)nc2c1)c1cccnc1,?,i,?,?,i,i
CCN1CCCC1CNc1ncnc2c1[nH]c1ccc(Cl)cc12 (stereo not given),?,i,1.5e-08M,1e-08M,?,i
O=C(O)c1cc2c([nH]c1=O)CCCC2,?,i,2.5e-08M,1.8e-08M,32µM,?
CCCCC(=O)Nc1ccc(NC(=O)C2CC2)nc1,i,i,i,i,i,i
Cn1cccc1C(=O)N1CCC2(CC1)CCN(c1ccccc1)CC2,i,i,i,i,i,i
Oc1cc(O)c2c(c1)O[C@H](c1ccc(O)c(O)c1)[C@@H](O)C2,?,i,i,i,i,?
COc1ccccc1CNc1ccnc(-c2cccc(NS(C)(=O)=O)c2)n1,?,i,i,i,i,i
COc1ccc(NC(=O)N2CCCC3(CCN(C(=O)c4cnccn4)CC3)C2)cc1,i,i,i,i,i,i
Cc1cc(C)c2c(-n3cccc3)c(C(=O)O)sc2n1,i,i,i,i,?,i
Clc1ccc2oc(-c3ccccn3)nc2c1,?,i,i,i,25µM,i
Cn1c(=O)c2[nH]c(CCS)nc2n(C)c1=O,i[7.6 µM],i[11.5 µM],i,i,i[11.4 µM],i[11.4 µM]
CS(=O)(=O)Nc1cccc(-c2nccc(NCc3ccccc3)n2)c1,i,i,i,i,i,i
CCc1ccc(NS(=O)(=O)c2ccc3[nH]cc(C(=O)N4CCCCC4)c(=O)c3c2)cc1,?,i,?,?,16µM,i
CC(=O)C1=C(O)C=C(c2ccco2)CC1c1ccco1 (stereo not given),i,i,i,i,i,?
Cn1c(-c2ccc3c(c2)OCO3)cnc1N,i,i,i,i,i,i
CC(NC(=O)CC1Nc2ccccc2NC1=O)c1ccccc1 (stereo not given),i,i,3.6e-08M,3.2e-08M,?,i
CCOC(=O)N1CCN(C(=O)CCn2nc(-c3ccc(Cl)cc3)ccc2=O)CC1,?,i,i,i,25µM,i
CCOC(=O)COc1cccc2c(=O)n(CC(=O)N3CCc4ccccc43)ccc12,i,i,nt,nt,i,i
O=C(CN1C(=O)c2ccccc2C1=O)NCC1COc2ccccc2O1 (stereo not given),i,i,i,i,i,i
COc1ccc2[nH]cc(CCNc3ncnc4ccc(-c5ccccc5C#N)cc34)c2c1,i,i,i,i,i,i
COC(=O)CC1[C@@]2(C)C[C@@]34OC5(C)OC6(CC[C@@]7(C)C(c8ccoc8)OC(=O)C(C(C)=O)C7[C@]6(O5)C(O)[C@@]3(O)C2O)[C@]14C (stereo not given in full),nt,i,nt,nt,i,nt
CCn1c(CSc2nc(C)cc(C)n2)nnc1SCC(=O)Nc1ccccc1,i,i,1.7e-08M,1.5e-08M,i,i
CCNC(=O)NC(=O)COC(=O)c1ccccc1SCC(=O)NC(=O)NCC,?,i,4.98e-07M,3.74e-07M,25.1µM,31.6µM
Cc1ccc2[nH]c3c(=O)n(CCN4CCNCC4)cnc3c2c1,i,i,?,?,i,i
SMILES,CRE Fsk mod,AID923,A350 fluor,4MU fluor,HSD17B inh,HADH2 inhib
Cc1nn(-c2ccc(F)cc2F)c2c1-c1nc(N3CCCC3)ncc1CC2,?,i,2.3e-07M,2.1e-07M,25µM,?
Cc1cc(N2CCOCC2)nc2ccc(NC(=O)CCC(=O)N3CCCCC3)cc12,i,i,1.5e-06M,1.64e-06M,15.8µM,12.6µM
CC1(C)Cc2nc3oc4c(N(CCO)Cc5ccccc5)ncnc4c3cc2CO1,?,i,2.99e-08M,2.32e-08M,31.6µM,?
O=C(O)CCC(=O)c1ccc(Cl)cc1,i[7.6 µM],i[11.5 µM],i,i,i[11.4 µM],i[11.4 µM]
O=c1[nH]cnc2c1nc(Cl)n2C1OC(CO)C(O)C1O (stereo not given),nt,i,nt,nt,i,nt
COC(=O)NC(CC(C)=O)c1cccc(C(F)(F)F)c1 (stereo not given),nt,i[11.5 µM],nt,nt,i[11.4 µM],i[11.4 µM]
S=C(CSc1ccccc1)Nc1cccc2ccccc12,i[7.6 µM],i[11.5 µM],i,i,i[11.4 µM],?
COc1ccc2nc3oc(C(=O)N4CCN(c5ccccc5F)CC4)cc3cc2c1,?,i,1.89e-08M,1.81e-08M,?,i
CCC(C)NC(=O)CCC(=O)Nc1ccc2nc(N3CCOCC3)cc(C)c2c1 (stereo not given),?,i,1.5e-06M,1.47e-06M,31.6µM,i
COc1ccccc1NC(=O)CSc1nccc(=O)[nH]1,0.5µM,?,1.1e-07M,1.2e-07M,3.2µM,i
CCCN(CCC)C[C@@H]1CCCCN1CCNC(=O)N1c2ccccc2C(=O)Nc2cccnc21,i,i,nt,nt,i,i
CN1CCc2cc3c(c4c2C1CC41CCC(=NO)CC1)OCO3 (stereo not given),?,i,4.9e-07M,4.1e-07M,25µM,i
Clc1cc2c(c(CSC3=NCN(CC4CC4)CN3)c1)OCOC2,i[7.6 µM],i[11.5 µM],i,i,i[11.4 µM],i[11.4 µM]
Cc1cc(C)c2c(N)c(S(=O)(=O)c3ccccc3)sc2n1,?,i,7.51e-08M,9.68e-08M,39.8µM,?
COc1ccccc1C1C(C(=O)NCc2ccccc2)=C(C)Nc2ncnn21 (stereo not given),?,i,1.2e-08M,?,i,i
Cc1cc(=O)oc2cc(OCC(=O)OCC(=O)NCc3ccc4c(c3)OCO4)ccc12,i,i,1.4e-07M,1.4e-07M,?,i
CCn1c(SCC(=O)Nc2ccc(N(C)C)cc2)nnc1-c1cccc(C)c1,i,i,1.6e-08M,5.9e-08M,i,i
CN1CCN(CCCNC(=O)Nc2cccc3ccccc23)CC1,i,i,i,i,31.6µM,i
CC(=O)C1(C)CC2=C(CCCC2(C)C)CC1C (stereo not given),i,i,nt,nt,i,i
CCCCOC(=O)C1=C(C)Nc2ncnn2C1c1ccc(OC)c(OC)c1OC (stereo not given),i,i,?,?,i,i
COc1ccc(C2C(C(=O)N3CCCCC3)c3ccccc3C(=O)N2C)cc1 (stereo not given),i,i,i,i,i,i
Cc1cccc2c(=O)cc(C)n(CC(=O)N3CCOCC3)c12,i,i,7.1e-06M,5.29e-06M,i,i
COc1cc(C(=O)NCc2ccc(-c3nc4ccccc4o3)cc2)cc(OC)c1OC,i,i,i,i,?,i
Cn1c(=O)c2c(-c3ccccc3)n(CCCN3CCOCC3)cc2n(C)c1=O,?,i,?,?,i,?
O=C(O)c1[nH]c(=O)[nH]c(=O)c1CN1CCCCC1,i[7.6 µM],i[11.5 µM],i,i,i[11.4 µM],i[11.4 µM]
Cc1cc(N2CCN(C)CC2)nc2ccc(NC(=O)c3ccc(Br)o3)cc12,i,i,?,?,i,i
CCCCOC(=O)C1=C(C)Nc2ncnn2C1c1cc(OC)c(OC)cc1OC (stereo not given),16µM,i,i,i,i,i
